Data on five molecules can be found in PubChem BioAssay (NCI).

The panel holds about 83,000 compounds, 20% with a hit somewhere; the sample as a whole holds those more often.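 Method: cells in 96-well plates; compound added at one concentration; 48 h incubation; percent growth measured; values under 10 scored active.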 Values without a mark were called inactive. Calls of active or inactive are those of the source.

This test deals with HL-60(TB) leukemia. Put plainly: NCI-60 one-dose screen, 48 h (100 = growth as untreated, 0 = no growth, -100 = all killed). The following applies: 10 µM unless noted.
`Nc1nn2c(-c3cc4cc(Br)ccc4oc3=O)ccnc2c1N=Nc1ccccc1`: the growth was 92.7%.

`COc1cccc(-c2ccc(/C=N/NC(=O)c3[nH]c4ccc(Br)cc4c3-c3ccccc3)s2)c1`: the growth is -28.2% (active).

As for `COc1ccccc1-n1cc(C#N)c(N)c1C(=O)c1ccc(Cl)cc1Cl`, the growth is 1.26% (active). Turning to `COc1ccc(-c2ccc(SCC(=O)NCCc3ccc(S(N)(=O)=O)cc3)nn2)cc1`, the growth is 60.5%. Turning to `CNS(=O)(=O)c1ccc(Nc2ccc(C(F)(F)F)cc2)c(-c2cn(C)cn2)c1`, the growth is 48%.
